In PubChem BioAssay:

Tested on: Sonic hedgehog protein (Shh)
Assay: small-molecule binders of Shh protein, primary screen, biochemical, small-molecule microarray, 635/667 nm fluorescence (AID 1151);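 note: Shh protein binding to compounds spotted on small-molecule microarray slides; score combines spot fluorescence intensity with signal-to-noise across triplicate slides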
Details: small-molecule microarray binding, 635 nm fluorescence; higher = more signal

| Compound | composite z-score |
| --- | --- |
| O=C(OCc1ccccc1)C1=CCC2c3[nH]c4ccccc4c3C(=O)C1N2S(=O)(=O)c1ccccc1[N+](=O)[O-] (configuration not stated) | 0.488 |
| CC(C)=CCN[C@H](CO)c1ccccc1 | 0.627 |
| O=C(c1ccccc1)N1Cc2ccccc2C[C@@]2(COC(c3ccc(OCCCO)cc3)=N2)C1=O | 1.33 |
| COC(=O)[C@H](Cc1ccccc1)N1CC2=C[C@@H](C3CC3)n3c(=O)n(C)c(=O)n3[C@H]2[C@@H]1[C@@H](O)Cc1ccccc1 | 1.4 |
| COc1ccc(C#Cc2ccc3c(c2)[C@]2(C(=O)N3)[C@H](C(=O)NC[C@H](O)c3ccccc3)[C@H]3C(=O)O[C@H](c4ccccc4)[C@H](c4ccccc4)N3[C@@H]2c2ccc(O)cc2)cc1 | 1.24 |
| CC(C)C(=C=CC[C@@H](O)c1ccc(OCCO)cc1)C[C@@H](O)COCc1ccccc1 | 2.09 |
| CCCCCN1CC=CC23O[C@@H]4C=CCCOC(=O)C4[C@H]2C(=O)N(CCCCCO)[C@@H]3C1=O (some centres not stated) | 0.225 |
| CN1C=C(C(=O)OCCS(C)(=O)=O)C(C(=O)OCCS(C)(=O)=O)=CC(c2ccc(CO)cc2)=CC1C1CC1 (configuration not stated) | 0.457 |
| COc1cc(C(O)C2C=CC3C(=O)NC(=O)C3N2Nc2ccccn2)cc(OC)c1OC (configuration not stated) | 0.371 |
| CN(C)CCCC[C@@H]1NC(=O)[C@H]2C[C@@H](C(=O)NCCCCCCN)[C@@H](c3ccc(O)cc3)N2C1=O | 2.03 |
| Cc1ccc(S[C@]2(C(=O)NCCCN(C)C)CC(=O)N(Cc3cc(C(F)(F)F)cc(C(F)(F)F)c3)[C@@H]2c2ccc(CO)cc2)cc1 | -0.664 |
| CC1(C)[C@@H]2CC(C(O)C3C=CC4C(=O)N(c5ccccc5)C(=O)C4N3Nc3ccc([N+](=O)[O-])cc3)=C[C@H]1C2 (some centres not stated) | 0.808 |
